# Several values for one entry are separate records, joined by “and”; a condition that tells them apart may be missing. Equal values may be shown once. Unmarked numbers belong to inactive results. Inconclusive results are not listed. Entries that show only a call come without a potency. Activity calls are given as the source filed them. Unless noted, calls come from the whole dose curve; as a rule, active = well fitted curve in the direction sought with a large enough effect; inconclusive = small, poorly fitted or top-dose-only effect, or another doubt; inactive = no such curve, though single readings can be large; an effect the other way counts as inactive or inconclusive.
# Experiments:
# [1] = target: Tyrosine-protein kinase Yes (Homo sapiens) (UniProt P07947); assay: qHTS for small molecule inhibitors of Yes1 kinase: Primary Screen (AID 686947); note: nearly all actives have a fitted effect of over 60% in size; note: potency is the fitted concentration of half-maximal effect
# In short: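 ADP-Glo luminescence readout; final 4 nM Yes1, 0.1 mM ATP, 0.3 mg/mL poly(E4Y), Tris pH 7.5, MgCl2, DTT, Brij-35. 20 min compound preincubation, 60 min reaction at RT. Normalized to DMSO wells with and without enzyme.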
# [2] = qHTS for small molecule inhibitors of Yes1 kinase: Counter Assay (AID 686950);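 note: no kinase present so only ADP-Glo detection of a fixed ADP amount is tested; luminescence from ADP-Glo reporting ADP in a fixed ATP and ADP mixture; series mostly up to about 77 µM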
# In short: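 Luminescence read-out from ADP-Glo quantifies a fixed ADP amount (0.02 mM ADP with 0.08 mM ATP) after 60 min at room temperature; signal is normalized between DMSO wells with ATP/ADP and with 0.1 mM ATP alone.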
# [3] = qHTS assay for small molecule activators of the nuclear factor-kappa B (NF-kB) signaling pathway (AID 651749; active = well fitted activation curve with a large enough effect in the signal ratio; the % refers to the signal ratio; note: series mostly up to about 77 µM); conditions: NF-kB-bla ME-180 cells, beta-lactamase FRET ratio, 16 h; stronger effect = higher value
# In short: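 Stably transfected ME-180 line; NF-kB response element upstream of beta-lactamase. Treatment: compound or DMSO, 16 hr. Detection: fluorescent FRET substrate.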
# [4] = qHTS assay for environmental chemicals that activate the Aryl hydrocarbon Receptor (AhR) signaling pathway (AID 651777); conditions: 1A2-DRE human hepatoma cells, luciferase, 24 h; stronger effect = higher value; note: nearly all actives have a fitted effect of over 15% in size
# In short: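 Concentration–response screening used 1,200 1A2-DRE cells per well, 24 hr compound exposure (37 C, 5% CO2), and One-Glo luminescence as the AhR-driven CYP1A2 reporter signal.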
# [5] = target: Peroxisome proliferator-activated receptor alpha (Homo sapiens) (UniProt Q07869); assay: qHTS assay for small molecule agonists of the peroxisome proliferator-activated receptor alpha (PPARalpha) signaling pathway (AID 651778); conditions: PathHunter PPARalpha complementation, chemiluminescence, 6 h; stronger effect = higher value
# In short: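 Chemiluminescence from complemented enzyme reported PPARalpha activation in cells after 6 hr of compound treatment at 37 C. The detection reagent was incubated for 60 min at room temperature, and compounds were scored as agonists.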
# [6] = target: Tumor necrosis factor (Homo sapiens) (UniProt P01375); assay: qHTS assay to identify small molecules that stimulate Tumor Necrosis Factor-alpha (TNF-alpha) secretion (AID 651757; active = well fitted curve in the direction sought with a large enough effect in the signal ratio; the % refers to the signal ratio)
# In short: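 Secreted TNF-alpha from compound-treated THP-1 cells (17 hrs, 37 C) was quantified with a homogeneous time-resolved fluorescence antibody assay.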
# [7] = target: Nuclear receptor ROR-gamma (Homo sapiens) (UniProt P51449); assay: qHTS assay for small molecule antagonists of the retinoid-related orphan receptor gamma (ROR-gamma) signaling pathway (AID 651802);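 note: CHO cells with doxycycline-induced ROR-gamma expression; luciferase reporter luminescence driven by ROR response element; series mostly up to about 92 µM; nearly all actives have a fitted effect of over 60% in size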
# In short: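 Antagonism is scored as a fall in luminescence from a RORE-luciferase reporter in CHO cells expressing ROR under a TET-inducible promoter, measured 16hr after doxycycline induction in the presence of compound.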
# [8] = qHTS assay for small molecule disruptors of the mitochondrial membrane potential - 1 hr assay (AID 651754; calls by dose curve; note: nearly all actives have a fitted effect of over 35% in size)
# In short: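 Steps: seed HepG2 cells and let attach overnight; pin-transfer compound or vehicle; incubate 1 hr at 37C; add Mito-MPS dye for 30 min; read two-channel fluorescence for monomer and aggregate forms.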
# [9] = qHTS assay for small molecule disruptors of the mitochondrial membrane potential - 5 hr assay (AID 651755; calls by dose curve; note: nearly all actives have a fitted effect of over 40% in size)
# In short: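 HepG2, 2,000 cells/well, overnight attach; cpd or DMSO 5 hr, 37C/5% CO2; Mito-MPS 30 min 37C; fluor 490/535 + 540/590 nm.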
# Tyrosine-protein kinase Yes (Homo sapiens), sequence (P07947 whole entry, looked up): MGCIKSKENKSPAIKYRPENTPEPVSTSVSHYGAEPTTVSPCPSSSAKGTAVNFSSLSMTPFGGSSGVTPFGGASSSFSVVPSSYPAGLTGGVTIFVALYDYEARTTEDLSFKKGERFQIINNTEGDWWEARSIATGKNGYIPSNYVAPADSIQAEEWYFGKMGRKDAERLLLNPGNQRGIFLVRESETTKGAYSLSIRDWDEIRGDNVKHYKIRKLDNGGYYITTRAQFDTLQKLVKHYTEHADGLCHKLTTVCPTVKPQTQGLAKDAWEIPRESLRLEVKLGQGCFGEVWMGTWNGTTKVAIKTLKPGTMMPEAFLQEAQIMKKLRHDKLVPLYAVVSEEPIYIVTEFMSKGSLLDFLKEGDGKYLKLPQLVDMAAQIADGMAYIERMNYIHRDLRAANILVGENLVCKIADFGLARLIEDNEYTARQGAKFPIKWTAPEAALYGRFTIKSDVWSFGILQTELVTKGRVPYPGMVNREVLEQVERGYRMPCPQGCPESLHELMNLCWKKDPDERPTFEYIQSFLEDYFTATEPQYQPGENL
# Peroxisome proliferator-activated receptor alpha (Homo sapiens), sequence (Q07869 whole entry, looked up): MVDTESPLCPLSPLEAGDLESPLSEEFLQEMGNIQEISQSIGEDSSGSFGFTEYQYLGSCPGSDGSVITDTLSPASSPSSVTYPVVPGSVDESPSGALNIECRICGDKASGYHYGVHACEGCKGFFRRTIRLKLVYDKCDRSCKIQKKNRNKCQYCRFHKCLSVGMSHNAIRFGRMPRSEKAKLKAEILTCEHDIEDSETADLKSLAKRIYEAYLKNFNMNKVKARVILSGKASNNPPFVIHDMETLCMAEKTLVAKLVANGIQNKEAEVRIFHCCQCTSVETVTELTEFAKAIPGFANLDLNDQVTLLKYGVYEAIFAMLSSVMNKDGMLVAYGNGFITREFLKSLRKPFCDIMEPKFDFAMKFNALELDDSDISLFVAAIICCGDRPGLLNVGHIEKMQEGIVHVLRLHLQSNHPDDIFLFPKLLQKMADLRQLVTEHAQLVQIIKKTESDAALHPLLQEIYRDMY
# Nuclear receptor ROR-gamma (Homo sapiens), sequence (P51449 whole entry, looked up): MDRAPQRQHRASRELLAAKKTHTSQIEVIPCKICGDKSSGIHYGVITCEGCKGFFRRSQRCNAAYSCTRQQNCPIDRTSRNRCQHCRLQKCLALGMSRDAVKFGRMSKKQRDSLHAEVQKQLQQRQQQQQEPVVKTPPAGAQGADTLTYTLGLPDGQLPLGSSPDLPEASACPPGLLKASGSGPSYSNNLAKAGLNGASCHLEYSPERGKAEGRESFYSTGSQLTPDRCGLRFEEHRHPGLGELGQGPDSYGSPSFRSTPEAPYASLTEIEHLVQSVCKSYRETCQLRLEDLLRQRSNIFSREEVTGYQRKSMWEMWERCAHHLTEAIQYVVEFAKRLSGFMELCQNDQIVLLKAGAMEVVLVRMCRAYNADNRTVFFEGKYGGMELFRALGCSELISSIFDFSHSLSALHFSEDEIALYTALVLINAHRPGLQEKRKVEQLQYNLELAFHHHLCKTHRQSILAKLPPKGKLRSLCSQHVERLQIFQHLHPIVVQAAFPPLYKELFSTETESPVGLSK
# Tumor necrosis factor (Homo sapiens), sequence (P01375 whole entry, looked up): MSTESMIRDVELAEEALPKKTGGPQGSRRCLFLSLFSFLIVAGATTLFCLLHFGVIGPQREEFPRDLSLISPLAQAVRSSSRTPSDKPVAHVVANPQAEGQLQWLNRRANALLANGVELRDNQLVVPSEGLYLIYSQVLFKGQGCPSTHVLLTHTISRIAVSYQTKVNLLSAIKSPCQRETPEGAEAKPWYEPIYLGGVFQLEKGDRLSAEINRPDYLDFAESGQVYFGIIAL
compound,measurement,setting,value
CS(=O)(=O)c1ccc(C(=O)Nc2ccc(Cl)c(-c3ccccn3)c2)c(Cl)c1,Potency,[1],inactive
same,outcome,[2],inactive
C[C@@H]1C[C@H]2[C@@H]3CCC4=CC(=O)C=C[C@]4(C)C3(F)[C@@H](O)C[C@]2(C)[C@@]1(O)C(=O)CO (some centres not stated),Potency,[1],34500 nM (active)
same,outcome,[2],inactive
O=C1CCC(N2C(=O)c3ccccc3C2=O)C(=O)N1 (configuration not stated),activation,[3],-0.119%
same,activation,[4],-0.0215%
same,max response,[5],-0.602%
Cn1cnc([N+](=O)[O-])c1Sc1ncnc2nc[nH]c12,activation,[3],-1.21% and -0.92%
same,activation,[4],-4.71% and -5.39%
same,max response,[5],-2.81% and -2.18%
O=C(O)c1ccc(-c2c[nH]c3ccc(-c4ccccc4)cc23)cc1C1CCCC1,Potency,[1],1540 nM (active)
same,outcome,[2],inactive
CCCS(=O)(=O)Nc1ccc(F)c(C(=O)c2c[nH]c3ncc(-c4ccc(Cl)cc4)cc23)c1F,Potency,[1],1370 nM (active)
same,outcome,[2],inactive
O=c1ncn2nc(Sc3ccc(F)cc3F)ccc2c1-c1c(Cl)cccc1Cl,Potency,[1],inactive
same,outcome,[2],inactive
NC(N)=NC(=O)c1nc(Cl)c(N)nc1N,activation,[3],-0.363%
same,outcome,[6],inactive
same,activation,[4],6.31%
same,max response,[5],-5.82%
same,outcome,[7],inactive
same,outcome,[2],inactive
O=C(c1cc(Cc2n[nH]c(=O)c3ccccc23)ccc1F)N1CCN(C(=O)C2CC2)CC1,Potency,[1],inactive
same,outcome,[2],inactive
O=c1[nH]cnc2[nH]ncc12,activation,[3],1.17%
same,outcome,[6],inactive
same,activation,[4],-0.722%
same,max response,[5],-0.201%
same,outcome,[7],inactive
O=C(O)CCc1ccc(NCc2cccc(Oc3ccccc3)c2)cc1,Potency,[1],inactive
same,outcome,[2],inactive
CNC[C@H](O)c1cccc(O)c1,activation,[3],-0.433%
same,activation,[4],-0.659%
same,max response,[5],-0.749%
Cc1cc2c(C(C)C)c(O)c(O)c(C=O)c2c(O)c1-c1c(C)cc2c(C(C)C)c(O)c(O)c(C=O)c2c1O,activation,[4],-3.15%
same,outcome,[2],inactive
COc1ccccc1-c1cccc(-c2c(O)c3cc(C#N)c(Cl)cc3[nH]c2=O)c1,Potency,[1],inactive
same,outcome,[2],inactive
CS(=O)(=O)c1cccc(CNc2nc(Nc3ccc4c(c3)CCC(=O)N4)ncc2C(F)(F)F)c1,Potency,[1],972 nM (active)
same,outcome,[2],inactive
NC(=O)c1cnccn1,activation,[3],-0.539% and -2.05%
same,outcome,[6],inactive
same,activation,[4],-0.771% and 0.812%
same,max response,[5],-0.88% and -1.97%
same,outcome,[7],inactive
O=NN(CCCl)C(=O)NCCCl,activation,[3],-1.3%
same,activation,[4],0.58%
same,max response,[5],-2.23%
Cc1ccccc1C(OCCN(C)C)c1ccccc1 (configuration not stated),activation,[3],2.9%
same,activation,[4],0.382%
same,max response,[5],-4.12%
O=C1CCCC2=C1C(c1[nH]ncc1Cl)N=C(Nc1nc3ccccc3o1)N2 (configuration not stated),Potency,[1],inactive
same,outcome,[2],inactive
Cc1oncc1C(=O)Nc1ccc(C(F)(F)F)cc1,Potency,[1],inactive
same,outcome,[2],inactive
COc1ccc2c3n(c(=NC(=O)c4cccnc4)nc2c1OC)CCN3,Potency,[1],inactive
same,outcome,[2],inactive
COc1ccc2nc(S(=O)Cc3ncc(C)c(OC)c3C)[nH]c2c1 (configuration not stated),activation,[3],-0.714%
same,max response,[5],6.65%
same,Potency,[1],inactive
same,outcome,[2],inactive
NC[C@H](O)c1ccc(O)c(O)c1,activation,[4],0.207%
same,max response,[5],-1.8%
Cn1c(=O)c(F)c(Nc2ccc(I)cc2F)c2c(=O)n(C[C@@H](O)CO)cnc21,Potency,[1],inactive
same,outcome,[2],inactive
OC[C@H](Cc1ccccc1)Nc1nc(Oc2ccc3c(c2)CCC3)nc2c1ncn2Cc1ccc(-c2ccccc2)cc1,Potency,[1],inactive
same,outcome,[2],inactive
Cc1[nH]c(=O)c(C#N)cc1-c1ccncc1,activation,[3],-0.647%
same,activation,[4],0.896%
same,max response,[5],0.228%
O=C1[C@H](Cc2ccc(O)cc2)N2C(=O)CCN(C(=O)NCc3ccccc3)[C@H]2CN1Cc1cccc2ccccc12,Potency,[1],inactive
same,outcome,[2],inactive
CCC(C)n1ncn(-c2ccc(N3CCN(c4ccc(OC[C@H]5CO[C@](Cn6cncn6)(c6ccc(Cl)cc6Cl)O5)cc4)CC3)cc2)c1=O (some centres not stated),Potency,[1],inactive
same,outcome,[2],inactive
CNCc1ccc(-c2[nH]c3cc(F)cc4c3c2CCNC4=O)cc1,Potency,[1],308 nM (active)
same,outcome,[2],inactive
Cc1c(C)c2c(c(C)c1O)CCC(C)(COc1ccc(CC3SC(=O)NC3=O)cc1)O2 (configuration not stated),activation,[3],-3.91%
same,activation,[4],5.68%
same,max response,[5],1.07%
same,outcome,[2],inactive
CC(=O)Oc1ccccc1C(=O)O,activation,[3],-1.39% and 0.118% and -2.43%
same,outcome,[8],inactive
same,outcome,[9],inactive
same,outcome,[6],inactive
same,activation,[4],0.977% and -1.01% and -0.15%
same,max response,[5],-3.17% and 6.24% and -1.09%
same,outcome,[7],inactive

# Reference: PubChem BioAssay (NCATS)
